# Sampled rows, rich in hits. Any-hit rate of the full collection: about 2.3%.
# GLP-1R inv ag: qHTS of GLP-1 Receptor Inverse Agonists (Inhibition Mode). HEK293 GLP-1R CRE-luciferase, luminescence, 24 h; GLP-1R form is constitutively active. Potency, µM (titrated, usually from 38.3 µM), for inactives: at the highest dose activity change, negative = inhibition, most hits filed as inhibitors. Glucagon-like peptide 1 receptor (Homo sapiens), P43220. 410,000 compounds, 1.6% hits. AID 624417, 2012; also: % is scaled to controls: 0 for no effect and ±100 for the full control effect; nearly all actives have a fitted effect of over 55% in size
# Target sequence (P43220 whole entry, looked up): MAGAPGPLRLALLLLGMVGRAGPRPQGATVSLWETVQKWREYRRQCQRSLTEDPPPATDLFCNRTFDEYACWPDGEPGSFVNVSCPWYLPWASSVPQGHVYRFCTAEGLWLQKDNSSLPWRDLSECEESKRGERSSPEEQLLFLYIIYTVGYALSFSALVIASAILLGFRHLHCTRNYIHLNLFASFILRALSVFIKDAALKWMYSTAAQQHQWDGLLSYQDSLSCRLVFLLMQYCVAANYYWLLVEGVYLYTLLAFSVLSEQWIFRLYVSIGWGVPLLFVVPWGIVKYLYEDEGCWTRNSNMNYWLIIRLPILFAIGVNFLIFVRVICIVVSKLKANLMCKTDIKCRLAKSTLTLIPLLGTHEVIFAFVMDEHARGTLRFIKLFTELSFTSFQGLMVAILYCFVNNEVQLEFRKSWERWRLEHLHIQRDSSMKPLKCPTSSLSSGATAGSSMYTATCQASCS
#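 HEK293 cells stably co-expressing a cAMP-responsive luciferase reporter and constitutively active GLP-1R were seeded, incubated 12 h, then exposed to compounds for 24 h at 37 C. Luminescence was read 12 min after detection reagent; inverse agonists lower signal.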
# GLP1R ag: qHTS of GLP-1 Receptor Agonists; Glucagon-like peptide 1 receptor (Homo sapiens), P43220; HEK293 GLP-1R CRE-luciferase, luminescence, 4-6 h; cells express a hypersensitive GLP-1R form; Potency, µM (series often up to 45.6 µM), for inactives: top-dose activation, hits mostly activators; 380,000 compounds, 0.007% hits; AID 624172, 2012; also: % of control where 0% means no effect
# Glioma ERSR ind: qHTS for Inducers of the Endoplasmic Reticulum Stress Response (ERSR) in Human Glioma: qHTS. U87-MG GRP78 promoter luciferase reporter, 16 h. Potency, µM, without a hit: at the highest dose activation, hits mostly activators. 420,000 compounds, 0.02% hits; also: series mostly up to about 76 µM; % of control where 0% means no effect; nearly all actives have a fitted effect of over 35% in size
#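 ERSR induction read as luciferase luminescence (Bright-Glo, 10 min at room temperature) in stably transfected human U87-MG glioma cells exposed to compounds for 16 h, using GRP78 as sensor.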
# PTHR1 ag: qHTS for PTHR1 Agonists: Primary Screen | 410,000 compounds, 0.075% hits | HEK293 GP2 PTHR1 cells, GloSensor cAMP luminescence, 1 h | AID 743266, 2014 | Potency, µM (series often up to 115 µM), without a hit: top-dose activation, most hits filed as activators; also: nearly all actives have a fitted effect of over 55% in size
#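 HEK-293-derived GP2 cells expressing PTHR1 and a GloSensor cAMP reporter, 3,000/well, plated overnight, given luciferin plus IBMX (each 0.5 mM as added) for 1 h at 37 °C, then compound for 1 h at 37 °C. Luminescence was read after 15 min at room temperature.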
# GLS inhibitor: qHTS for Inhibitors of Glutaminase (GLS). GLS enzymatic activity, qHTS titration. Potency, µM (highest dose often 45.5 µM), for inactives: at the highest dose activity change, negative = inhibition, most hits filed as inhibitors. 410,000 compounds, 0.21% hits. AID 624170, 2012; also: % is scaled to controls: 0 for no effect and ±100 for the full control effect
#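 Coupled fluorescence readout: glutamate oxidase/HRP/Amplex Red detect glutamate formed by hKGA from L-glutamine (1 mM solution added). Buffer 45 mM KH2PO4 pH 8.2, 0.02% Tween-20; reads at t0 and 30 min RT.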
# ALOX12 inh: Primary qHTS assay for inhibitors of human arachidonate 12S-lipoxygenase (ALOX12): Round 2; Polyunsaturated fatty acid lipoxygenase ALOX12 (Homo sapiens), P18054; purified 12hLO, xylenol orange hydroperoxide absorbance; Potency, µM (doses to about 108 µM), without a hit: at the highest dose activity change, negative = inhibition, usual class: inhibitors; 580,000 compounds, 1.1% hits; AID 1671190, 2021; also: % is scaled to controls: 0 for no effect and ±100 for the full control effect
#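 Hydroperoxide product was detected by ferrous iron/xylenol orange as the 573 to 405 nm absorbance ratio. Arachidonic acid at 40 uM (final) was turned over for 30 min at room temperature by 150 nM human 12hLO, pH 7.0 Hepes buffer, after 15 min compound preincubation.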
# The depositor's hits bear a star; i = inactive; ? = inconclusive; · = no result shown; [ ] = another dose, or the depositor's remark. Calls follow the shape of the dose curve; as a rule, active = well fitted curve in the direction sought with a large enough effect; inconclusive = small, poorly fitted or top-dose-only effect, or another doubt; inactive = no such curve, though single readings can be large; an effect the other way counts as inactive or inconclusive. Potency is read from the fitted curve at half-maximal effect.
SMILES,GLP-1R inv ag,GLP1R ag,Glioma ERSR ind,PTHR1 ag,GLS inhibitor,ALOX12 inh
COc1cc(Nc2c(C#N)cnc3c(OC)cccc23)cc(OC)c1OC,·,·,·,·,·,3.16µM*
CC1(C)CCC(=NNC(N)=S)CC1,?,-0.9%,-2.2%,?,5.5%,?
Brc1ccc(-c2nnc(-c3ccccc3)c(N3CCSCC3)n2)cc1,8.91µM*,-26.5%,-2.8%,-0.7%,0.8%,0.0%
Cc1ccccc1NC(=O)Nc1ccc(C(F)(F)F)cc1,4.47µM*,6.0%,6.9%,-24.9%,9.7%,-15.1%
CN1CCN(c2ccccc2NC(=O)c2cccc(OCc3ccccc3)c2)CC1,?,-0.7%,-3.3%,-6.4%[57.5 µM],29.9%,12.1%
Cc1noc(C)c1CS(=O)(=O)c1cc(F)ccc1F,·,·,·,·,·,2.1%
CCCN1C(=O)c2ccccc2NC1c1ccc(Cl)cc1 (configuration not stated),?,-1.3%,-2.6%,-4.2%,18.5%,?
CC1(C)CC(C)(c2ccc(O)cc2O)N(c2ccc3ccccc3c2)C(=S)N1 (configuration not stated),?,-4.3%,-0.4%,i,-5.7%,17.8µM*
CCOC(=O)c1c(C)c(C(=O)Nc2ccc(C)c(F)c2)c(C)n1C,·,·,·,·,·,2.0%
NC(CO)c1ccc(Oc2ccccc2)cc1 (configuration not stated),·,·,·,·,·,-56.5%
N#C/C(=N\Nc1ccc(S(=O)(=O)N2CCc3ccccc32)cc1)C(N)=S,?,-3.3%,-3.5%,-42.1%,0.0%,15.8µM*
O=C(NCc1cccc(C(F)(F)F)c1)c1cc(Cl)ccc1Cl,?,-3.0%,2.8%,-37.0%,-6.1%,-4.5%
COc1ccccc1CCC(=O)N1CCC2(CC1)NC(=O)N(c1ccccc1)N2,·,·,·,·,·,2µM*
Cc1cccc(C(=O)Nc2ccc(C(=O)Nc3ccc(O)cc3)cc2)c1,2.82µM*,-4.5%,-2.7%,i,-3.7%,41.7%
CCc1nc2ccccc2c(C(=O)OCC(=O)NC2CCCCC2)c1C,·,·,·,·,·,-25.3%
Cc1ccccc1S(=O)Cc1ccc(C(=O)N2CCN(c3cccc(C)c3C)CC2)o1 (configuration not stated),1.12µM*,·,·,-26.5%,2.7%,5.7%
CCc1noc(-c2cn(C3CCN(C(=O)c4sccc4C)C3)nn2)n1 (configuration not stated),·,·,·,·,·,44.7µM*
CCCCCCCCN1C(=O)[C@H](CC(=O)NCc2cccs2)C[C@@]2(C(=O)OCC)CCCC=C12,10µM*,-2.1%,·,-69.6%,4.0%,-19.1%
O=C1NC(=S)SC1=Cc1ccc(Cl)cc1,?,0.3%,1.3%,-20.7%,-6.4%,22.4µM*
CCCN1CNC(=S)N(N2CN(CCC)CNC2=S)C1,·,·,·,·,·,12.6µM*
O=C(NCc1ccccc1)C(c1cccc2ccccc12)n1c(=O)c(-c2cc3ccccc3[nH]2)nc2ccccc21 (configuration not stated),?,·,·,i,·,-12.5%
CCCCCNC(=O)C(c1ccc(C(F)(F)F)cc1)n1c(=O)c(-c2ccco2)nc2ccccc21 (configuration not stated),-16.3%,·,·,-45.7%,·,44.7µM*
O=c1c(-c2cc3ccccc3[nH]2)nc2ccccc2n1C(CCc1ccccc1)c1nc2ccccc2[nH]1 (configuration not stated),3.16µM*,·,·,-14.5%,·,-42.4%
CC(C)(C)OC(=O)N(CCc1ccccc1)Cc1ccc(OCc2cccc(NC(=O)C3CC3)c2)cc1,7.94µM*,-2.5%,2.2%,-41.6%,-6.2%,?
CC1CCCN(S(=O)(=O)c2cc(C(=O)OCc3nc4ccccc4o3)ccc2Cl)C1 (configuration not stated),·,·,·,·,·,-6.9%
SMILES,GLP-1R inv ag,GLP1R ag,Glioma ERSR ind,PTHR1 ag,GLS inhibitor,ALOX12 inh
O=S(=O)(NCc1ccccc1Cl)c1ccc2c(c1)OCCO2,·,·,·,·,·,0.8%
CCCCCc1c(C)nc(Nc2nc(C)c3cc(OCC)ccc3n2)[nH]c1=O,·,·,·,·,·,2.6%
Cc1ccc(-c2cc(C(=O)Nc3cccnc3)c3ccccc3n2)o1,7.0%,-1.0%,3.8%,i,45.0%,10µM*
Cc1noc(C)c1-c1nc(Nc2ccc(F)cc2)c2ccccc2n1,·,·,-3.5%,·,·,22.4µM*
CCn1c(-c2cc3c(C(F)(F)F)nn(C)c3s2)n[nH]c1=S,0.0%,35.1%,-1.1%,-1.1%[57.5 µM],-2.3%,10µM*
COc1cc(S(=O)(=O)Nc2ccc3ccccc3c2)ccc1NC(C)=O,·,·,·,·,·,-30.4%
CCN(CC)Cc1ccc2cc(COC(=O)Nc3ccc(C(=O)NO)cc3)ccc2c1,·,·,·,·,·,15.3µM*
CC1CC(C)CN(C(=O)c2ccc3c(c2)N(Cc2ccccc2)C(=O)CS3=O)C1 (configuration not stated),·,·,·,·,·,-31.0%
O=C(O)/C=C/C(=O)Nc1ccc(N2CCOCC2)cc1,·,·,·,·,·,31.6µM*
COc1cc(-c2nc(C(=O)NC3CCN(Cc4ccccc4)CC3)cc3c2[nH]c2ccccc23)cc(OC)c1OC,?,8.3%,-2.9%,5.2%,1.3%,·
CC(C)C(=O)Oc1ccc2c(-c3cc4ccccc4oc3=O)cc(=O)oc2c1,·,·,·,·,·,2.5%
CC(C)CC(c1nnnn1Cc1ccco1)N1CCN(c2cccc(Cl)c2)CC1 (configuration not stated),10µM*,0.5%,-4.5%,-10.7%,10.0%,?
CC(=O)c1ccc(OCC(O)CN2CCCC(C(F)(F)F)C2)cc1 (configuration not stated),·,·,·,·,·,-1.5%
Cc1c(C)n(Cc2ccncc2)c2ncnc(NCc3ccncc3)c12,·,·,·,·,·,201.8%
CCOC(=O)COc1ccc(S(=O)(=O)N2CCN(c3ccccc3F)CC2)cc1,-14.1%,1.2%,4.9%,-22.9%[57.5 µM],7.8%,-1.2%
CCOC(=O)C1CCCN(C(=O)c2cc(-c3ccco3)nc3ccccc23)C1 (configuration not stated),17.2%,1.2%,-4.3%,i,12.6µM*,8.91µM*
CCCCC[C@@H]1C=C(C(=O)O)[C@H](c2ccc(Br)cc2)N1S(=O)(=O)c1ccc(C)cc1,?,-1.0%,-0.6%,-6.6%,0.6%,35.5µM*
Cc1ccc(-n2c(C3CCN(C(=O)Cc4ccc(Cl)cc4)CC3)n[nH]c2=O)cc1,·,·,·,·,·,-17.7%
CCCOC1CCCN(C(=O)c2ccc(OC3CCN(C(=O)CCOC)CC3)cc2)C1 (configuration not stated),14.5%,-6.2%,-1.4%,-33.7%,4.8%,18.1%
O=C(CSc1nnnn1C1CCCCC1)NC(c1ccccc1)c1cccs1 (configuration not stated),·,·,·,·,·,-3.1%
CC(=O)N1CCN(C(=O)c2ccc3nc(C)c(C)nc3c2)CC1,·,·,·,·,·,-20.2%
COc1ccc(-c2ccc3c(c2)C(=O)N2CC[C@H](NS(=O)(=O)c4cccs4)[C@H]2C(=O)N3)cc1,·,·,·,·,·,31.0%

# From PubChem BioAssay
